Screens (PubChem BioAssay)
14-3-3 Bad inh: inhibitors of 14-3-3 zeta/Bad binding, primary screen, biochemical, TR-FRET, bovine 14-3-3 zeta; TR-FRET 14-3-3zeta/Dy647-pBad peptide displacement, 1 h; inhibition, % at 21.7 µM; 220,000 compounds, 0.71% hits; AID 781, 2007;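 active = inhibition above about 70%, limit read from the data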
Target sequence (P63103 whole entry, looked up): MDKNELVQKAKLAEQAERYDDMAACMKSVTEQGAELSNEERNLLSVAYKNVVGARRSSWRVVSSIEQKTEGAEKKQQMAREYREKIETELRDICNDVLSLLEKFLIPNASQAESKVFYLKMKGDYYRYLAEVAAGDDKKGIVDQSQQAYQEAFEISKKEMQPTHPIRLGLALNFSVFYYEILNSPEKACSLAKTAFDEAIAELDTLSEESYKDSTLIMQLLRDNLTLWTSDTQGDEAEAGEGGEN
Mcl-1 Bim block: inhibitors of Bim peptide binding to Mcl-1, primary screen, biochemical, bead-based flow cytometry, multiplex; Bim peptide-Mcl-1 binding; AID 1009, 2008; 190,000 compounds, 0.1% hits; Induced myeloid leukemia cell differentiation protein Mcl-1 (Homo sapiens), Q07820; inhibition, % at 10 µM; in the data active = inhibition above about 40%
Mcl1-Noxa inh: Mcl-1/Noxa binding inhibitors, primary screen, biochemical, TR-FRET, 1536-well; Induced myeloid leukemia cell differentiation protein Mcl-1 (Homo sapiens), Q07820; TR-FRET Mcl-1/Noxa peptide binding, 2 h; inhibition, % at 21.7 µM; 220,000 compounds, 1.5% hits; AID 1022, 2008;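 active = compounds that cut the protein-peptide binding signal by more than 50% relative to plate controls in a single-dose test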;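 note: His-tagged Mcl-1 with rhodamine Noxa BH3 peptide and terbium anti-His antibody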
p47phox inh: p47phox/p22phox peptide binding inhibitors, primary screen, biochemical, uHTS, NADPH oxidase regulatory subunit; AID 1274, 2008; 220,000 compounds, 0.53% hits; inhibition, % at 24.7 µM; fluorescence polarization, 2 h;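 active = inhibition above about 30%, limit read from the data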
Target sequence (P14598 whole entry, looked up): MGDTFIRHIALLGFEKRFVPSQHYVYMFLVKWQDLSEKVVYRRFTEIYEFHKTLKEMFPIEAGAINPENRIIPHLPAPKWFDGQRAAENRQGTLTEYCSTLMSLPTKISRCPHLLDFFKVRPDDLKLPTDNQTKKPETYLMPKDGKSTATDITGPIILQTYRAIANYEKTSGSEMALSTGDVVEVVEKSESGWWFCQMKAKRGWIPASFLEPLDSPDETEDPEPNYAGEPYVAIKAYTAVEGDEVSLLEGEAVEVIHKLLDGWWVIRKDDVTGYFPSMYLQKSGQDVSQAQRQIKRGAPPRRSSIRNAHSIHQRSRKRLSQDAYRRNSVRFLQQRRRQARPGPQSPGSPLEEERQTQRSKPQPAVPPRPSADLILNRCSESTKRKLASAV
Mcl1 Bid PPI: Mcl-1/Bid binding inhibitors, primary screen, biochemical, TR-FRET, 1536-well | TR-FRET Mcl-1/Bid-Dy647 peptide binding | inhibition, % at 21.7 µM | 220,000 compounds, 0.97% hits | Induced myeloid leukemia cell differentiation protein Mcl-1 (Homo sapiens), Q07820 | AID 1021, 2008;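 active = compounds that cut the binding signal by more than half at the single screening dose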;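 note: His-tagged Mcl-1 with europium anti-His antibody binding Bid BH3 peptide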
Calpain2 inh: inhibitors of pig calpain II, primary screen, biochemical, fluorogenic peptide substrate, 1536-well; purified calpain II, 30 min; inhibition, % at 16 µM; 220,000 compounds, 0.37% hits; AID 1236, 2008;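 active = inhibition above about 50%, limit read from the data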
Large screens that a line does not name were inactive; [ ] = remark or other dose. A selection: hits, their analogues and other compounds. The true share with any hit is near 3.4%.

O=C(O)/C=C/C(=O)Nc1ccc(Oc2ccc(NC(=O)/C=C/C(=O)O)cc2)cc1	Mcl1-Noxa inh 66
COc1ccccc1N1C(=O)C2CC(C)=C(C)CC2C1=O (stereo unspecified)	none
Clc1ccc(OCCOCCN2CCCCC2)c(Br)c1	Mcl1 Bid PPI 62.4
COc1ccc(Cl)cc1C(Nc1cccnc1)c1ccc2cccnc2c1O (stereo unspecified)	Mcl1 Bid PPI 97
CCc1ccc(C(=O)OCC(=O)c2c(N)n(CC(C)C)c(=O)n(C)c2=O)cc1	Calpain2 inh 81.8
CN(C)c1ccc(NC(=O)Nc2cccc(Cl)c2)cc1	Mcl1-Noxa inh 75.9
C=CCNC(=O)c1ccc(-c2nc(-c3ccc(Cl)c(Cl)c3)cs2)cc1	none
O=C(CCCc1nc2ccccc2s1)NNC(=O)CCN1CCN(Cc2ccccc2)CC1	none
Oc1ccc(N=Nc2cccc(Cl)c2)cc1C=Nc1ccc(N2CCOCC2)cc1	Mcl1-Noxa inh 86.5, Mcl1 Bid PPI 56.3
CN1C(=O)C2(C(C#N)=C(N)Oc3n[nH]c(-c4ccc(Cl)cc4)c32)c2ccccc21 (stereo unspecified)	none
CCCCNC(=O)c1cccc(C(=O)NCCCC)c1	none
Cc1cc(=O)oc2cc(OCC3CC(c4ccc(N(C)C)cc4)=NO3)ccc12 (stereo unspecified)	Mcl1 Bid PPI 52
O=C(O)/C=C\C(=O)Nc1ccc(Oc2ccccc2)cc1	none
C=CCN=C1SC(C)C(=O)N1S(=O)(=O)c1ccccc1 (stereo unspecified)	none
Cc1cc(N2CCOCC2)ccc1/C=C\[N+](=O)[O-]	none
COCCCN(C(=O)Nc1cccc(Cl)c1)C(C)c1ccccn1 (stereo unspecified)	14-3-3 Bad inh 73
O=C(O)/C=C/c1ccc2c(-c3ccccc3)onc2c1	none
CCOC(=O)c1c(C)oc2cc(Br)c(OC(=O)N3CCOCC3)cc12	Mcl1 Bid PPI 92
Cc1ccc(-c2noc(-c3ccccc3C(=O)N3CCN(C)CC3)n2)cc1	Mcl1 Bid PPI 70.6
CC(=O)c1cccc2c(O)c(C3=Nc4ccccc4C3=O)[nH]c12	Mcl1-Noxa inh 62.3
COc1cc(CNn2nnnc2N)ccc1OCC(=O)NC(C)(C)C	none
Cc1cc(C(=O)NC(C)CCC(C)C)c2ccccc2n1 (stereo unspecified)	none
O=[N+]([O-])/C=C\c1ccc(N2CCCC2)c(F)c1	p47phox inh 36
O=c1c2ccccc2sn1-c1ccccc1	p47phox inh 60
O=[N+]([O-])c1ccccc1S(=O)(=O)N1CCN(CC2CC=CCC2)CC1 (stereo unspecified)	none
COc1cc(/C=C(/NC(=O)c2ccccc2)C(=O)N2CCN(C)CC2)c([N+](=O)[O-])cc1OC	p47phox inh 36.4
O=C(/C=C/c1ccc(Cl)c([N+](=O)[O-])c1)Nc1ccc(NC(=O)c2ccco2)cc1	none
COc1ccc2cc3cc(C(=O)Nc4ccc5c(c4)OCCO5)oc3nc2c1	p47phox inh 32
O=C(Nc1nc(-c2ccccc2)cs1)C1CCCCN1S(=O)(=O)c1ccc(Cl)cc1 (stereo unspecified)	none
CN1CCN(c2ccccc2NC(=O)COc2ccc(Br)cc2)CC1	none
COc1ccccc1N1C(=O)C2ON(c3ccccc3)C(c3ccc(N(C)C)cc3)C2C1=O (stereo unspecified)	Mcl1-Noxa inh 78
Cc1ccc(/C=N/NC(=O)CN2CCN(Cc3ccccc3Cl)CC2)o1	none (no result: Mcl-1 Bim block)
O=C(O)CCN1C(=O)/C(=C\c2ccc(-c3nc4ccccc4s3)o2)SC1=S	Mcl1-Noxa inh 102.2, Mcl1 Bid PPI 95.0
COc1cccc(/C=N/Nc2nn3cnnc3c3ccccc23)c1O	Mcl1-Noxa inh 53
Cc1[nH]n(-c2ccc(C(=O)O)cc2)c(=O)c1CCO	Calpain2 inh 58
CCN(CC)c1ccc(NC(=O)c2cc3ccccc3o2)c(C)c1	Mcl1-Noxa inh 51
O=C1c2ccccc2C(=O)N1CCc1csc(-c2cccc(Cl)c2)n1	Calpain2 inh 59
CCCN(Cc1cc(=O)[nH]c2ccccc12)C(=O)CC	14-3-3 Bad inh 76.0 (no result: Mcl-1 Bim block)
O=c1oc2cc(O)ccc2c2ccccc12	none
O=C(Nc1ccc(F)cc1)C(=O)c1c(O)[nH]c2ccc([N+](=O)[O-])cc12	Calpain2 inh 57 (no result: Mcl-1 Bim block)
CCN(CC)S(=O)(=O)c1ccc(Cl)c(C(=O)OCC(=O)c2c(N)n(C)c(=O)n(C)c2=O)c1	none (no result: Mcl-1 Bim block)
C=C(C)C(=O)Nc1cccc(C2=NOC3(C2)C[C@@H](C(N)=O)N(C(=O)/C(C)=C/C)C3)c1 (stereo partly specified)	Mcl1-Noxa inh 73 (no result: Mcl-1 Bim block)
O=C(CSc1ccsc1[N+](=O)[O-])N1CCCCCC1	none
Cc1ccccc1C(=O)Oc1ccc(Sc2ccc(O)cc2)cc1	Calpain2 inh 113.1
COc1cc(C(=O)NC2=C(C#N)CCC2)cc(OC)c1OC	none
CCSC1=NC2(CCCCC2)Nc2sc3c(c21)CCCC3	Mcl1 Bid PPI 74
COc1ccccc1NC(=O)c1c(C)oc2c1CCCC2	none
CN(C)CCCN(C(=O)c1ccc(N2C(=O)CCC2=O)cc1)c1nc2c(F)cccc2s1	none
CC(O)Cc1cn([C@@H](CCCCNC(=O)OC(C)(C)C)C(=O)N2CCN(C(=O)OC(C)(C)C)CC2)nn1 (stereo partly specified)	none
Nc1nc(NCc2ccco2)nc(Nc2ccccc2)c1[N+](=O)[O-]	p47phox inh 76.2 (no result: Mcl-1 Bim block)
O=C1C(=O)c2ccccc2C(O)=C1CCCCl	none (no result: Mcl-1 Bim block)
O=C(CN1C(=O)C2CCCCC2C1=O)OCn1nnc2ccccc2c1=O (stereo unspecified)	none
COc1cc(/C=C2/SC(=S)N(CC3CCCO3)C2=O)ccc1O (stereo unspecified)	Mcl1 Bid PPI 72
CCOC(=O)N1CCc2c(sc3c2c(=O)n(Cc2ccccc2)c(=O)n3CC(=O)NCCOC)C1	Calpain2 inh 57.7
C=CCn1cc(/C=N/NC(=O)COc2cccc3cccnc23)c2ccccc21	Mcl1-Noxa inh 66, p47phox inh 47, Mcl1 Bid PPI 89
CC(C)(C)c1ccc2c(c1)C(=O)c1ccccc1C2=O	none
COc1cc2c(C#N)c(N3CCCCC3)nc(N)c2c(N)n1	none
